# The OligoGym collection
# Molecular target: PHACTR4
# Assay: pooled miR-30 sensor sort-seq; sequence = guide strand
# Settings: shRNA
# Further: reference of the scale not given here.
row,Sequence,sensor-assay potency score (higher = more potent)
1,TTTGATAACAATGTACCACTGT,0.882
2,TTGATAACAATGTACCACTGTT,-0.00481
3,TCTTGAAGTACAATACACCAGG,-0.827
4,TTGACTGAGCTTTCTAGTGAGC,-0.776
5,TTAAACCTCAGAATCTTCCTGG,0.724
6,TTCATGAACCTCCATCTCGGAG,-1.12
7,TTAGGTTGCAATATATTGCGTT,0.996
8,TTCATCTTCTTCATCTCGGTAC,0.467
9,TTCCTTTTTCTGATCTTCCTGC,0.429
10,TTCTTTAACATGGCATCGCTTG,-0.642
11,TTCCAGTTGAGCCTAGTCGTTT,-1.14
12,TTTCGCATAGATATTTTCCGTT,-0.285

# Molecular target: PHF15
# Assay: as above
# Settings: shRNA
row,Sequence,sensor-assay potency score (higher = more potent)
1,ATCTCGTCCAAGTCATAGCGGC,-1.39
2,TTCAATAAGTTTCATCTGCAGG,-0.499
3,TTGACCTCATCGTTGTCTGCTA,-0.147
4,TAGATGTCGCATGACTGTCAGT,-1.14
5,TTGTCTGGAGTCGTCCGTGAAC,-1.11
